High-throughput results as filed in PubChem.
POLB inh: inhibitors of human DNA polymerase beta | Potency, µM (top dose mostly 114 µM), usual class: inhibitors | AID 485314 | 340,000 tested, 1.3% active | P06746 | Pol beta primer extension/strand displacement, fluorescence kinetic
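Enzyme-only controls used 10 nM Pol beta; buffer lacking enzyme served as negative control. Compound preincubated 15 min, then 50 nM substrate added; 0 and 10 min reads at room temperature.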
Pol eta inh-1: blocks human DNA polymerase eta activity; Q9Y253; recombinant Pol eta, fluorescent DNA replication assay; Potency, µM (top dose mostly 114 µM), actives largely listed as inhibitors; 390,000 tested, 1.2% active; AID 588591
Target sequence (Q9Y253 whole entry, looked up): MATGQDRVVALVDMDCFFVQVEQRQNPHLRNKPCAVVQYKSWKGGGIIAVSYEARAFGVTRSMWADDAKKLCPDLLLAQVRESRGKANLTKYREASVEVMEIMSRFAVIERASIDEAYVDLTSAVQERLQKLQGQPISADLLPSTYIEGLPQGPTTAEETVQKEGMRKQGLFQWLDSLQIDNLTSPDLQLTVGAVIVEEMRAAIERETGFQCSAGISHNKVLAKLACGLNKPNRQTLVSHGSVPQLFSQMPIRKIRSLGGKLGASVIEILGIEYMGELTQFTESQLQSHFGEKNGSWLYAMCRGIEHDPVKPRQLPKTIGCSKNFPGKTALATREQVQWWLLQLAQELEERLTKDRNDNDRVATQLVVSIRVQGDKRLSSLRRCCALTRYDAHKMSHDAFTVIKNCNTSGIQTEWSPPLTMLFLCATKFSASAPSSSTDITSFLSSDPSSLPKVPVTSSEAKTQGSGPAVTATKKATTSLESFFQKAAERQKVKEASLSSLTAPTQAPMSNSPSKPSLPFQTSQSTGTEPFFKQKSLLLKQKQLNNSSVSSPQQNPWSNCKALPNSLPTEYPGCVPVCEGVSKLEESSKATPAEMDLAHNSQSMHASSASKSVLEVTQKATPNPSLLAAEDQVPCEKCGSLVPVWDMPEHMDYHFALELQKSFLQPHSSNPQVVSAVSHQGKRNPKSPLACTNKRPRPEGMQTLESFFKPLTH
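Fluorescent replication assay: 50 nM final substrate added after a 15 min room-temperature compound preincubation with 10 nM enzyme. Signal taken at 0 min and again at 10 min.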
WRN inhibitor: blocks human WRN helicase; Q14191; WRN helicase unwinding, fluorescent forked duplex, kinetic; Potency, µM (highest dose often 114 µM), hits mostly inhibitors; 360,000 tested, 0.46% active; AID 651768; also: nearly all actives have a fitted effect of over 55% in size
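Kinetic fluorescence helicase assay: unwinding of a quenched forked DNA duplex (100 nM final) with 2 mM ATP final raises red fluorescence (525/598 nm). Compounds sat 15 min at room temperature with 20 nM WRN beforehand.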
Pol kappa inh-1: blocks human DNA polymerase kappa activity; Q9UBT6; purified Pol kappa, fluorescent DNA synthesis assay, 10 min; Potency, µM (doses to about 107 µM), actives largely listed as inhibitors; 400,000 tested, 0.53% active; AID 588579
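10 nM Pol kappa was preincubated with compounds for 15 min at room temperature. Reaction started with 50 nM (final) substrate. Fluorescence read kinetically at 0 and 10 min.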
POLI inh: DNA polymerase iota (human) inhibition; AID 588590; 390,000 tested, 1% active; Pol iota fluorescent replication assay, 10 min; Potency, µM (titrated, usually from 115 µM), hits mostly inhibitors
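Fluorescent replication assay read twice, at 0 min and 10 min after adding 50 nM (final) substrate. Enzyme (10 nM) and compounds were first incubated 15 min at room temperature; enzyme-free buffer wells were negative controls.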
TbPGK inh: validation of Trypanosoma brucei phosphoglycerate kinase inhibitors. shares compounds with Pol kappa inh-1. TbPGK coupled GAPDH assay, Kinase-Glo luminescence. Potency, µM (doses to about 57.5 µM), usual class: inhibitors. 500 tested, 79% active; also: nearly all actives have a fitted effect of over 65% in size
Pol iota confirm: Inhibitors of human DNA polymerase iota, confirmation | 1,500 tested, 77% active | Pol iota primer extension, TAMRA/BHQ fluorescence | shares compounds with Pol kappa inh-1 | AID 720496 | Potency, µM, actives largely listed as inhibitors
Pol kappa inh-2: confirmation of human DNA polymerase kappa inhibitors; shares compounds with Pol eta inh-1; purified Pol-kappa, fluorescent strand-displacement substrate; Potency, µM, actives largely listed as inhibitors; 920 tested, 76% active; AID 720501
Pol eta inh-2: Pol eta (human) inhibition, cherry-pick confirmation; Pol eta primer extension, TAMRA/BHQ fluorescence, 10 min; 2,600 tested, 64% active; AID 720502; Potency, µM, actives largely listed as inhibitors; shares compounds with Pol eta inh-1
A number is an active result; - = inactive; ? = inconclusive; . = no result given; [ ] = another dose, or the depositor's remark. Compounds with a hit are over-represented: about 2.3% of the library has one in this group of screens. Calls follow the shape of the dose curve; as a rule, active = well fitted curve in the direction sought with a large enough effect; inconclusive = small, poorly fitted or top-dose-only effect, or another doubt; inactive = no such curve, though single readings can be large; an effect the other way counts as inactive or inconclusive.

SMILES	POLB inh	Pol eta inh-1	WRN inhibitor	Pol kappa inh-1	POLI inh	Pol iota confirm	Pol eta inh-2	others
Cc1ccccc1NC(=O)CN1C(=O)S/C(=C\c2cccn2-c2cccc(C(=O)O)c2)C1=O	-	3.55µM	?	25.1µM	?	42.3	47.8
COc1ccc(N2CCN(CCCNC(=O)c3nnc(Cc4ccc(F)cc4)o3)CC2)cc1	-	-	.	-	-	.	.
Cc1c(C(=O)O)cccc1-n1c(C)cc(C=O)c1C	15.8µM	6.31µM	-	?	25.1µM	29.9	19
COc1ccc(/C=C2/CCCC(CN(C)C)C2=O)cc1 (centres undefined)	.	-	?	-	-	.	.
CCCCN1CCC2C=CCC(C(=O)O)C2C1=O (centres undefined)	.	.	.	-	-	.	.
Cc1cc(C)nc(NN2C(=O)/C(=C/c3ccc(O)cc3)SC2=S)n1	?	?	?	-	32µM	.	76
CCOC(=O)c1cc(-c2ccc(OC)cc2)n(CCC(=O)NC2CCCCC2)c1C	-	-	.	-	-	.	.
COc1cc(/C=N/NC(=O)CSc2cc(C)c(Br)cc2C)ccc1O	-	?	-	-	-	.	.
O=C(NN1C(=O)CSC1=S)C(=O)NN1C(=O)CSC1=S	1.78µM	28.2µM	22.4µM	?	?	33.6	21.3
CCC1CN(C(=O)N2CCC(C(=O)NCCN(CC)CC)CC2)c2cc(C)ccc2O1 (centres undefined)	-	-	.	-	-	.	.
O=C(CSc1nc(-c2ccccc2)no1)N1CCCCC1	-	-	.	-	-	.	.
CN(C)C1(CN=Cc2cc(Cl)cc([N+](=O)[O-])c2O)CCCCC1	14µM	?	-	?	?	.	?
COc1cccc2cc(C(=O)Nc3ccc(CC(=O)O)cc3)c(=O)oc12	-	-	.	-	-	.	.
O=C(Nc1ncc([N+](=O)[O-])s1)c1cccs1	-	-	-	-	?	.	.
Cc1cc(C)cc(OC(=O)c2snnc2C)c1	-	-	.	-	-	.	.
C=CCc1cccc2cc(-c3nc4ccc(C(=O)O)cc4[nH]3)c(=O)oc12	-	?	.	-	?	.	.
CCCc1ccc(C(=O)NNc2cc(Cl)ccc2Cl)cc1	-	-	-	-	-	.	.
O=C(NCCCN1CCOCC1)c1cc(-c2ccco2)nc2ccccc12	.	11.2µM	50.1µM	79.4µM	10µM	33.6	37.9	Pol kappa inh-2=16.8
CCCSC1=N/C(=C\C=C\c2ccco2)C(=O)S1	5.62µM	7.08µM	?	22.4µM	10µM	?	60.1
COc1cc(/C=C2/C(=O)NN(c3ccccc3)C2=O)cc(Br)c1O	-	-	-	-	-	.	.
CC(C)(C)c1ccc(C(=O)C[n+]2cccc(Br)c2)cc1	.	.	.	-	-	.	.
CC(=O)Nc1ccc(S(=O)(=O)Nc2nc3n(n2)C(c2ccccc2)C=C(c2ccc(Cl)cc2)N3)cc1 (centres undefined)	-	?	.	-	-	.	?
Cc1cccc(C)c1-n1cccc1/C=C1\SC(=S)N(c2cccc(C(=O)O)c2)C1=O	39.8µM	?	?	-	?	?	?	Pol kappa inh-2=59.7
O=C(Nc1ccc(-c2nc3ncccc3o2)cc1)c1ccc([N+](=O)[O-])o1	50.1µM	11.2µM	-[11.6 µM]	-	?	75.2	75.7
O=C(O)c1cc(O)c2c(c1)C(=O)c1cc(O)cc(O)c1C2=O	7.94µM	8.91µM	?	22.4µM	?	21.2	6.01
SMILES	POLB inh	Pol eta inh-1	WRN inhibitor	Pol kappa inh-1	POLI inh	Pol iota confirm	Pol eta inh-2	others
NCC(O)c1ccc(O)c(O)c1 (centres undefined)	35.5µM	?	-	7.52µM	35.5µM	47.4	?
CCCCC1=CC2=CC(=O)C(C)(OC(=O)CC)C(=O)C2=CO1 (centres undefined)	.	50.1µM	-	?	50.1µM	.	?
Cc1cccc(C)c1NC(=O)CN1C(=O)S/C(=C\c2cccn2-c2cccc(C(=O)O)c2)C1=O	-	22.4µM	?	-	?	37.7	75.7
Cc1nc2ccccc2c(=O)n1/N=C/c1ccc(O)c(O)c1O	1.58µM	2.82µM	2.99µM	?	?	1.68	2.69
CC1=C(C#N)c2nc(N)c(C#N)c(C)c2/C1=C\c1ccc(-c2ccccc2C(=O)O)o1	10µM	7.94µM	25.1µM	22.4µM	?	42.3	26.9
Cc1ccc(CNC(=O)c2ccc3c(c2)NC(=O)C(CS(=O)(=O)Cc2cccc(F)c2)N3)cc1 (centres undefined)	-	-	.	-	-	.	.
Cc1ccc(NC(=O)CN2C(=O)S/C(=C\c3cc(Cl)c(OCC(=O)O)c(Cl)c3)C2=O)cc1	39.8µM	25.1µM	-[11.6 µM]	-	?	42.3	47.8	TbPGK inh=5.8µM
Cn1nc(-c2ccc(Cl)cc2)c2cc(C(=O)NCCN3CCOCC3)sc21	-	-	-	-	?	.	.
O=C1C=CC(=O)N1c1ccccc1N1C(=O)C=CC1=O	.	?	?	?	39.8µM	?	?
c1ccc2c(C3=NNC(=NC4CC4)SC3)c[nH]c2c1	-	-	-	-	-	.	.
CN(Cc1ccco1)c1ncnc2ccc(-c3ccoc3)cc12	.	-	.	?	28.2µM	16.8	37.9	Pol kappa inh-2=16.8
Cc1cc(NC(=O)CSc2nc3c(c(-c4cccnc4)c2C#N)CCC3)no1	-	?	?	-	-	37.7	.	Pol kappa inh-2=37.7
CCCCn1c(NS(=O)(=O)c2ccccc2)c(S(=O)(=O)c2ccc(C)cc2)c2nc3ccccc3nc21	-	44.7µM	?	-	7.94µM	?	?
CCOc1cc(/C=C(\C#N)C(=O)Nc2cccc(C(=O)O)c2)ccc1OCc1ccccc1Cl	-	56µM	-	-	?	.	?
COc1ccc(OCC(=O)Nc2cccc(-c3nc4ccccc4o3)c2)cc1	?	-	-	-	?	.	.
O=C(NCc1ccc2c(c1)OCO2)c1cc2ncc(Br)cn2n1	14.1µM	10µM	?	-	22.4µM	?	?
O=C(CSc1nc(=O)[nH]c2c1CCCC2)NCc1ccc(Cl)cc1	-	-	.	-	-	.	.
CC(=O)N(c1ccc2oc(=O)sc2c1)S(=O)(=O)c1cccs1	-	-	-	-	?	.	.
Cc1ccnc(NC(=O)c2cc3ccccc3o2)c1	.	-	-	-	-	.	.
O=c1[nH]c(=S)[nH]c2n[nH]nc12	.	.	.	-	-	.	.
